Compound activity from PubChem.
In the library only some 2.9% were active in any assay of this set; here they are far more common.
GPR32 ag: GPR32 (DRV1) agonism, beta-arrestin recruitment | 2.5% of 48,000 active | activation, % at 76.9 µM | CHO-K1 GPR32 beta-arrestin PathHunter luminescence, 90 min; zero percent set by DMSO-only wells | O75388;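 active means activation of at least 60% and not above a set upper limit, about 1 call in 100 departs from these limits; inconclusive means activation of 40% to 60%, or above that upper limit; inactive means activation under 40%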
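CHO-K1 cells stably expressing ProLink-tagged GPR32 and Enzyme Activator-tagged beta-arrestin were seeded at 2,500 cells/well overnight, exposed to compounds for 90 min at 37 °C, then read by beta-Gal complementation chemiluminescence after 1 h detection reagent.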
FH mod: Identification of activators of human fumarate hydratase by quantitative high-throughput screening | Fumarate hydratase, mitochondrial (Homo sapiens), P07954 | FH coupled MDH/diaphorase resazurin fluorescence, 15 min | Potency, µM (top dose mostly 79.9 µM), usual class: inhibitors | 0.22% of 54,000 active | AID 1347055, 2019; further: the screen sought activators but most active calls are inhibition curves; nearly all actives have a fitted effect of over 45% in size
Target sequence (P07954 whole entry, looked up): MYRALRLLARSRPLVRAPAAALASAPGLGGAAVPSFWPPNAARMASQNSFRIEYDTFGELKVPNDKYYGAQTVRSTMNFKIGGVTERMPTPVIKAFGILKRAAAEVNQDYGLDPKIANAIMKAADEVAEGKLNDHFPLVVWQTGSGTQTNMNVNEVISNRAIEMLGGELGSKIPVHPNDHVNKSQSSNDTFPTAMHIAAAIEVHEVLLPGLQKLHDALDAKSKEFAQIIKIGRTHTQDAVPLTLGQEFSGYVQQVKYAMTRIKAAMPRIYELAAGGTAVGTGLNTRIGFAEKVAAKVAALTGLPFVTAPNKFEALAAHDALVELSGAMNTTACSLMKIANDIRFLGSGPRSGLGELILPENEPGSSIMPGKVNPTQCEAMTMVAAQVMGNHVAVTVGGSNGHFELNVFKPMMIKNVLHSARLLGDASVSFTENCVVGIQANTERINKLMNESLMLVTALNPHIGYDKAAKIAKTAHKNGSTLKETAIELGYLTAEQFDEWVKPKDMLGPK
p53null 32C kill: p53 null cell cytotoxicity, permissive temperature; H1299-neo p53 null cells, ATP luminescence, 24 h, 32C; 0.62% of 55,000 active; Potency, µM (titrated, usually from 46.1 µM), hits mostly cytotoxic; further: nearly all actives have a fitted effect of over 55% in size
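H1299-neo, 600 cells/well; overnight 37C; cpd up to 46 uM, 24 h at 32C; ATPlite luminescence after 20 min RT; normalized to DMSO (0%) and tamoxifen 100 uM (100% kill); Hill-fit AC50.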
p53null 39C kill: selectivity test: cytotoxicity in p53 null cells, nonpermissive temperature; AID 904; Potency, µM (highest dose often 46.1 µM), actives largely listed as cytotoxic; 0.97% of 55,000 active; H1299 p53-null (neo) cells, 39C, ATPlite viability, 24 h; further: nearly all actives have a fitted effect of over 50% in size
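ATP-luminescence viability readout (ATPlite, 20 min RT) after 24 hr compound treatment at 39C of H1299-neo or H1299-p53A138V cells; titration up to 46 uM; normalized to DMSO and 100 uM tamoxifen; Hill-fit AC50.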
Each line names hits and unclear results; the compound was inactive in the other large screens. Unless noted, the call rests on the fitted dose curve; in most records, active means well fitted curve in the direction sought with a large enough effect; inconclusive means small, poorly fitted or top-dose-only effect, or another doubt; inactive means no such curve, though single readings can be large; an effect the other way counts as inactive or inconclusive.

Cc1cccc(-n2ncc3c(Nc4ccc(C)c(Cl)c4)ncnc32)c1	GPR32 ag 74, FH mod inconclusive
CCOC(=O)CSc1nc2ccc(NC(=O)c3ccccc3)cc2s1	GPR32 ag 82, FH mod inconclusive, p53null 32C kill inconclusive
CC1(C)C=CN2C(=O)C3=CCCN3C(=O)[C@@H]2C[C@@]12Nc1ccccc1C2=O	none (no result: GPR32 ag, p53null 32C kill, p53null 39C kill)
Cc1ccc(C)c(CN2C(=O)C(O)(c3c[nH]c4ccccc34)c3ccccc32)c1 (stereo unspecified)	GPR32 ag 84, FH mod inconclusive, p53null 32C kill inconclusive, p53null 39C kill inconclusive
O=[N+]([O-])c1ccc(Oc2ccc3c(c2)CCC(c2ccccc2)O3)nc1 (stereo unspecified)	none (no result: GPR32 ag, p53null 32C kill, p53null 39C kill)
CCC(C)(C)c1ccc(CC(C)CN2C[C@@H](C)O[C@@H](C)C2)cc1 (stereo partly specified)	GPR32 ag 112.6 (no result: p53null 32C kill, p53null 39C kill)
CC1(C)C2CCC1(C)C(OC(=O)C(O)(CC(=O)O)CC(=O)O)C2 (stereo unspecified)	none (no result: GPR32 ag, p53null 32C kill, p53null 39C kill)
COc1ccccc1NC(=O)CSc1nnc(NC(=O)NC2CCCCC2)s1	p53null 32C kill inconclusive, p53null 39C kill inconclusive
CC(C)c1nnc(NC(=O)c2nc(S(=O)(=O)Cc3ccccc3)ncc2Cl)s1	p53null 32C kill inconclusive, p53null 39C kill inconclusive
Cc1ccc(CN2C(=O)C(O)(c3c(C)[nH]c4ccccc34)c3ccccc32)cc1 (stereo unspecified)	GPR32 ag 70, FH mod inconclusive
CC(=O)N1CCc2ccc(O)c(OC3OC(COC4OCC(O)(CO)C4O)C(O)C(O)C3O)c2C1Cc1ccc(O)cc1 (stereo unspecified)	none (no result: GPR32 ag, p53null 32C kill, p53null 39C kill)
O=C(OC[C@H]1O[C@@H](Oc2ccccc2COC(=O)C2(O)C=CCCC2O)[C@H](O)[C@@H](O)[C@@H]1O)c1ccccc1 (stereo partly specified)	none (no result: GPR32 ag, p53null 32C kill, p53null 39C kill)
Nc1ncnc2c1ncn2[C@@H]1O[C@H](CO)C(O)[C@H]1O (stereo partly specified)	none (no result: GPR32 ag, p53null 32C kill, p53null 39C kill)
COC(=O)c1cc(C)nc2c1c(=O)nc(SCc1c(C)cc(C)cc1C)n2C1CC1	FH mod inconclusive, p53null 39C kill 13µM
C=C1CCCC2(C)CC3(OC)OC(=O)C(C)=C3CC12 (stereo unspecified)	none (no result: GPR32 ag, p53null 32C kill, p53null 39C kill)
COC(=O)c1cc(Cl)ccc1NC(=O)CSc1ncc(S(=O)(=O)c2ccc(Br)cc2)c(=O)[nH]1	GPR32 ag 100.2, FH mod inconclusive
O=S(=O)(c1ccccc1)c1nc(-c2cccs2)oc1N1CCCCC1	none
Cc1ccc(CS(=O)(=O)c2ncc(Cl)c(C(=O)Nc3nc4ccc(C)cc4s3)n2)cc1	GPR32 ag 70
COc1cc(NC(=O)CN(C)S(=O)(=O)c2ccc3[nH]c4c(c3c2)CCCC4)cc(OC)c1OC	GPR32 ag 105.1
Brc1c(Br)c(Br)c2n[nH]nc2c1Br	FH mod 31.6µM (no result: p53null 32C kill, p53null 39C kill)
COc1ccc(-n2nc3c(N4CCC(C(=O)NCc5cccc(F)c5)CC4)nnc(C)c3c2C)cc1	p53null 39C kill 3.2µM
COc1cc2c(Nc3ccc(Cl)c(Cl)c3F)ncnc2cc1OCC1C[C@@H]2CN(C)C[C@@H]2C1 (stereo partly specified)	none (no result: GPR32 ag, p53null 32C kill, p53null 39C kill)
O=C(CSc1cn(CCNC(=O)c2c(F)cccc2F)c2ccccc12)Nc1ccccc1F	GPR32 ag 66 (no result: p53null 32C kill, p53null 39C kill)
CSCC[C@H](NC(=O)[C@H](CO)NC(=O)[C@H](CCC(=O)O)NC(C)=O)C(=O)N[C@H](C=O)CC(=O)O	none (no result: GPR32 ag, p53null 32C kill, p53null 39C kill)
Cc1ccc(Cl)cc1N1CCN(C(=O)C2CCN(Cc3nc(-c4cccc(Cl)c4)oc3C)CC2)CC1	p53null 39C kill 25.1µM
CC(C)NC(=O)N1CC[C@H](N=C2Nc3cc(F)ccc3N(CC(F)F)c3ccc(Cl)cc32)C1	none (no result: GPR32 ag, p53null 32C kill, p53null 39C kill)
Cc1ccc(CSc2nc3ccc(NC(=O)COc4ccccc4)cc3s2)cc1	GPR32 ag 74
CC[C@H]1OC(=O)[C@H](C)[C@@H](O[C@H]2C[C@@](C)(OC)[C@@H](O)[C@H](C)O2)[C@H](C)[C@@H](O[C@@H]2O[C@H](C)C[C@H](N(C)C)[C@H]2O)[C@](C)(O)C[C@@H](C)/C(=N/OCOCCOC)[C@H](C)[C@@H](O)[C@]1(C)O	none (no result: GPR32 ag, p53null 32C kill, p53null 39C kill)
Cc1ccc(N(C)S(=O)(=O)c2ccc3[nH]c4c(c3c2)CCCC4)cc1	GPR32 ag 109.3, FH mod inconclusive
CC[C@H]1OC(=O)[C@H](C)[C@@H](O[C@H]2C[C@@](C)(OC)[C@@H](O)[C@H](C)O2)[C@H](C)[C@@H](O[C@@H]2O[C@H](C)C[C@H](N(C)C)[C@H]2O)[C@@](C)(O)C[C@@H](C)[C@@H]2N[C@@H](COCCOC)OC([C@H]2C)[C@]1(C)O	none (no result: GPR32 ag, p53null 32C kill, p53null 39C kill)
CCN(CC)CCNC(=O)c1ccc(-c2nc(CN3CCc4ccccc43)c(C)o2)cc1	GPR32 ag 97
CCCCC(=O)Nc1cccc(-c2nc3ccccc3s2)c1	GPR32 ag 92
Cc1cccc(-n2ncc3c(NC4CCCCC4)ncnc32)c1	none (no result: GPR32 ag, FH mod)
Cc1ccc(NS(=O)(=O)c2ccc3[nH]c4c(c3c2)CCCCCC4)cc1	GPR32 ag 101.7, FH mod inconclusive
COc1ccc(C(=O)Nc2cccc(-c3cn4ccsc4n3)c2)c(OC)c1	p53null 32C kill inconclusive
CCN(c1ccc(OC)cc1)S(=O)(=O)c1ccc2[nH]c3c(c2c1)CCCCC3	FH mod inconclusive
COc1cc(/C=C(\C#N)c2nc3ccc(C)cc3[nH]2)ccc1OCc1ccc(C)cc1	p53null 32C kill inconclusive, p53null 39C kill 12.6µM
COc1cccc(CNS(=O)(=O)c2ccc3[nH]c4c(c3c2)CCCCC4)c1	GPR32 ag 64.5, FH mod inconclusive
Cc1cc(C)cc(OCC(=O)Nc2ccc(-c3nc4ccccc4s3)cc2)c1	GPR32 ag 72
Nc1nc2ccc(O)cc2s1	none (no result: GPR32 ag, FH mod)
COc1cc2c(cc1O)C1(Cc3ccc4c(c3C1=O)OCO4)N(C)CC2 (stereo unspecified)	none (no result: GPR32 ag, p53null 32C kill, p53null 39C kill)
O=C(O)Cn1nnc(-c2ccc(CN(CCCCOc3ccc(CN4CCCC4)cc3)CCc3ccccc3)cc2)n1	none (no result: GPR32 ag, p53null 32C kill, p53null 39C kill)
Cc1cc2ncc(C(=O)NCC(C)(C)NCC(=O)N3CCC[C@H]3C#N)cn2n1	none (no result: GPR32 ag, p53null 32C kill, p53null 39C kill)
COc1ccc(-c2nc(C)c(CCNC(=O)c3c(F)cccc3F)s2)cc1	GPR32 ag 80
C[C@@H]1O[C@@H](O[C@@H]2[C@@H](O)[C@H](O[C@@H]3[C@@H](O)[C@@H](O)[C@H](O[C@H]4[C@H](OC(=O)[C@]56CCC(C)(C)C[C@H]5C5=CCC7[C@@]8(C)C[C@H](O)[C@H](O[C@@H]9O[C@H](C(=O)O)[C@@H](O)[C@H](O)[C@H]9O)[C@@](C)(CO)C8[C@H](O)C[C@@]7(C)[C@]5(C)CC6)OC[C@H](O)[C@@H]4O)O[C@H]3C)OC[C@H]2O)[C@H](O)[C@H](O)[C@H]1O (stereo partly specified)	none (no result: GPR32 ag, p53null 32C kill, p53null 39C kill)
Cc1ccc(Cc2c(C)nc3nc(SCC(=O)NCCN4CCNCC4)nn3c2C)cc1	none (no result: GPR32 ag, p53null 32C kill, p53null 39C kill)
CC(=O)c1ccc(N2CCN(C(=O)CS(=O)(=O)c3cccc4nsnc34)CC2)cc1	GPR32 ag 88
C=CCN(/C=C1\C(=O)OC(COC)C2(C)C1=C(O)C(=O)C1=C2C(OC(C)=O)CC2(C)C(=O)CCC12)CC=C (stereo unspecified)	none (no result: GPR32 ag, p53null 32C kill, p53null 39C kill)
COc1ccc(-n2ccnc(NCc3ccc(Cl)cc3)c2=O)cc1	GPR32 ag 60, FH mod inconclusive
COc1ccc(-n2ncc3c(NC4CCCC4)ncnc32)cc1	p53null 32C kill 5µM
CC1=C(c2ccc(C(C)C)cc2)S(=O)(=O)N=C1N1CCC(C(=O)Nc2ccc(C)cc2)CC1	GPR32 ag inconclusive
O=C(NCCn1cc(SCc2ccccc2F)c2ccccc21)c1cccs1	GPR32 ag 67, FH mod inconclusive (no result: p53null 32C kill, p53null 39C kill)
COc1ccc(-c2cn3nc(N4CCC(C(=O)Nc5cccc(Cl)c5)CC4)sc3n2)cc1	GPR32 ag 78
CC(C)[C@@](C)(O)[C@@H]1CN(c2nc(-c3[nH]nc4ncccc34)c(F)cc2Cl)CCN1	none (no result: GPR32 ag, p53null 32C kill, p53null 39C kill)
CCC(C)NC(=O)c1ccc2c(c1)nc1n2CCCCC1 (stereo unspecified)	p53null 32C kill inconclusive, p53null 39C kill 5µM
